High-throughput results deposited in PubChem BioAssay by Center for Chemical Genomics, University of Michigan.
CDC25B-CDK2 inh: human CDC25B-CDK2/CyclinA binding inhibition | HTRF CDC25B-CDK2/CyclinA binding, anti-His/anti-Flag; stronger effect = higher value | P30305+P24941 | z-score (concentration not given with the values) | 94,000 tested, 0.72% active; in the data active means z-score above about 3.2
HIV TAR-Tat: HIV-1 TAR-Tat binding disruption; HIV-1 TAR RNA, Tat peptide displacement FRET; stronger effect = higher value; 100,000 tested, 0.6% active; z-score (concentration not given with the values); active means z-score of 3 or more in at least 2 runs
* = called active by the depositor; x = no result given. An excerpt weighted towards active compounds, which were near 0.93% of everything screened.

SMILES	CDC25B-CDK2 inh	HIV TAR-Tat
CCC1CCCCN1CCCNC(=O)C1CCCN(S(=O)(=O)N2CC(C)CC(C)C2)C1 (configuration not stated)	x	1.3
O=C(c1ccccc1F)N1CCN(Cc2cc(=O)n3nc(-c4ccccc4)sc3n2)CC1	x	0.76
CCc1nnc(NC(=O)Nc2ccc(OC)cc2)s1	-2.5	x
O=C1c2ccccc2-c2onc3c(N4CCN(c5ccccc5F)CC4)cc(NCCO)c1c23	0.96	2.3
O=c1c(SCc2ccccc2)nccn1-c1cccc(F)c1	x	-1.3
CCc1ccccc1N1CSC2=C(C#N)C(c3cccc(F)c3)CC(=O)N2C1 (configuration not stated)	6.3*	-1.2
O=C1CSc2ccc(S(=O)(=O)NCc3ccco3)cc2N1	x	1.7
CC1Cc2cc(S(=O)(=O)N3CCCc4ccccc43)ccc2N1C(=O)C1CCC1 (configuration not stated)	x	-0.42
Cn1c(C(F)(F)F)nnc1S(=O)(=O)Cc1ccc(-c2csnn2)cc1	16*	x
CCCOC(=O)c1cc(O)c(O)c(O)c1	x	26*
CC1CCCC(NC(=O)C2(C)Cn3c(cc4occc43)C(=O)N2C2CCCC2)C1C (configuration not stated)	x	0.67
CN1/C(=C\c2cc[n+](C)cc2)Sc2ccccc21	0.14	7.5*
COc1ccc(N2CSC3=C(C#N)C(c4ccccc4)CC(=O)N3C2)c(OC)c1 (configuration not stated)	4.3*	-2
Cc1ccc(CS(=O)(=O)c2ncc(Cl)c(C(=O)Nc3nnc(C(C)C)s3)n2)cc1	5.5*	0.97
O=C1Cc2cc(S(=O)(=O)N3CCc4ccccc43)ccc2N1	0.06	-0.76
CCOc1ccc(C2C3=C(CCCC3=O)NC3=C2C(=O)c2ccccc23)cc1 (configuration not stated)	-2.1	-0.77
CCC(=O)Oc1ccc(NC2=NS(=O)(=O)c3ccccc32)cc1	-1.5	x
CCc1nn(CC(=O)NC(C)C)c(=O)c2cc3ccccc3n12	-1.6	1.2
CC(Sc1nc2c(c(=O)[nH]1)CCC2)C(=O)Nc1ccccc1Cl (configuration not stated)	0.77	-1.7
Oc1ccc2ncccc2c1C(Nc1ccccn1)c1ccc(Cl)cc1 (configuration not stated)	2.6	2.1
COc1ccc([C@@H]2CC(=O)c3c(O)cc(O)cc3O2)cc1O	x	2.9
CS(=O)(=O)N1CCN(c2ccc(NC(=O)CN3C(=O)c4ccccc4S3(=O)=O)cc2)CC1	1.2	0.69
Clc1ccccc1/C=C/c1nn2c(-c3ccco3)nnc2s1	3.2	19*
